Assay outcomes: PubChem BioAssay, several laboratories
Jurkat NFkB inh: lowers PMA/ionomycin-induced NF-kB signal in Jurkat cells; PMA/ionomycin-induced NF-kB luciferase reporter, luminescence; inhibition, % at 4 µM; 330,000 tested, 0.53% active; AID 435003; in the data active = inhibition above about 50%
GalR3 antagonist: human GalR3 antagonism. O60755. HEK293 GalR3-CNG cAMP membrane potential fluorescence; galR3 body fused to GalR1 C-terminus. inhibition, % at 3 µM. 360,000 tested, 0.44% active. AID 651719;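 active = inhibition above the screen-wide average plus 3 SD, cut at about 13% in these data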;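 also: forskolin and galanin both at EC90 stimulate the cells; cAMP rise reported by CNG channel membrane potential dye signal; 0% = forskolin plus galanin with DMSO and 100% = forskolin alone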
Target sequence (O60755 1-299 limits assumed): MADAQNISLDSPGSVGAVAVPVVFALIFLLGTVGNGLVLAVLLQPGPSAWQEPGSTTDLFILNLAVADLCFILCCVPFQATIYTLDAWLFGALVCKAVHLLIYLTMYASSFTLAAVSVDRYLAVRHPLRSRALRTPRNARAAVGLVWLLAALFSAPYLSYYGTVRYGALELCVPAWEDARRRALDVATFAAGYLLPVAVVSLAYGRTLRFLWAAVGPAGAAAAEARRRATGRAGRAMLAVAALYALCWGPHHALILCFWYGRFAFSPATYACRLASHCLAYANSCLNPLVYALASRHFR
NR2F2 inh: blocks human COUP-TFII nuclear receptor | P24468 | inhibition, % at 8.6 µM | 370,000 tested, 0.7% active | HEK293T NGFI-A luciferase reporter, luminescence;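 active = inhibition above a per-plate cutoff, mean inhibition of test wells between control levels plus 3 SD, cut at about 38% in these data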;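 also: cells cotransfected with COUP-TFII expression vector driving the NGFI-A reporter; 0% = median of COUP-TF2 test wells and 100% = reporter-only cells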
Gli-Sufu antag: blocks Gli-Sufu signaling in a luciferase reporter | Sufu-KO-LIGHT fibroblasts, Gli luciferase reporter luminescence | inhibition, % at 5 µM | 340,000 tested, 0.74% active | AID 588413;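 active = inhibition above about 55%, limit read from the data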;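 also: 0% = DMSO-treated cells and 100% = wells with medium but no cells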
697 NFkB inh: inhibitors of the PMA/ionomycin-induced NF-kB reporter in 697 B cells; inhibition, % at 4 µM; 330,000 tested, 0.33% active; 697 B-cell NF-kB luciferase reporter, 16 h; in the data active = inhibition above about 35%
Jurkat NFkB conf: inhibitors of the PMA/ionomycin-induced NF-kB reporter in Jurkat cells, retest; Jurkat NF-kB luciferase, 16 h; 2,700 tested, 27% active; shares compounds with Jurkat NFkB inh; AID 435020; inhibition, % at 4 µM;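 active = inhibition reaching about 45% at 4 µM in either replicate, limit read from the data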;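 also: plate controls were PMA/ionomycin stimulated DMSO wells for no effect and unstimulated DMSO wells for full effect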
An asterisk follows results filed as active; . = no result shown. The list is not random: actives were taken first. Their share in the collection is about 2%.

SMILES	Jurkat NFkB inh	GalR3 antagonist	NR2F2 inh	Gli-Sufu antag	697 NFkB inh	others
CSc1ncc(Br)c(N2CC2)n1	.	2	0	-1	.
CCOC(=O)[C@]12Cc3cc(OC)ccc3[C@H]1N(C1CCCCC1)C(=O)c1cc(OC)ccc12	.	-3	23	.	.
CCC(c1nnnn1-c1ccc(OC)cc1)N1CCC(n2c(=O)[nH]c3ccccc32)CC1 (stereo not given)	.	0	-6	.	.
COC(=O)C1C(c2ccc(F)cc2)CC2CCC1N2C (stereo not given)	.	-5	6	.	.
C[CH2][Hg][S]c1ccccc1C(=O)O	31	-7	-38	76*	-84
O=C(CN1C(=O)[C@@H](Cc2c[nH]c3ccccc23)N=C(c2ccccc2)c2ccccc21)NC1CCCCC1	.	.	3	.	.
N#CC1c2ccccc2-n2nncc2CN1C(=O)c1cccnc1 (stereo not given)	.	.	-11	.	.
COc1cc2c(cc1OC)[C@H]1C(=O)c3ccc4c(c3O[C@H]1CO2)C[C@@H](C(C)(C)O)O4	3	-9	6	14	-17
COc1ccc(NC(=S)N2Cc3ccccc3-n3nncc3C2)c(OC)c1	.	-7	-10	.	.
CC[n+]1c(/C=C/N(C)c2ccccc2)sc2ccc(Cl)cc21	24	-4	19	85*	-16
COC(=O)C1=C(c2ccc(-c3ccccc3)c(F)c2)C[C@@H]2CC[C@H]1N2C(=O)NCCNC(C)=O	-5	-2	-10	0	-3
Cc1[nH]nc2ccc(-c3cncc(OC[C@@H](N)Cc4c[nH]c5ccccc45)c3)cc12	.	.	.	93*	.
O=P1(c2ccccc2)Nc2ccccc2N1c1ccccc1 (stereo not given)	.	-4	22	10	.
CC(=O)OC(C)(C)/C=C/C(=O)C(C)(O)C1C(O)CC2(C)C3CC=C4C(CC(O)C(=O)C4(C)C)C3(C)C(=O)CC12C (stereo not given)	.	-5	-5	87*	.
C/C=C(\C)C(=O)N[C@@H](c1ccccc1)[C@@H](O)C(=O)O[C@H]1C[C@@]2(O)[C@@H](OC(=O)c3ccccc3)C3[C@](C)(C(=O)[C@H](OC(C)=O)C(=C1C)C2(C)C)[C@@H](O)C[C@H]1OC[C@@]31OC(C)=O (stereo not given in full)	66*	-3	7	-10	-14	Jurkat NFkB conf=71*
O=c1[nH]cc(N(CCCl)CCCl)c(=O)[nH]1	.	.	-9	.	.
CC(=O)OC(C)(C)/C=C/C(=O)[C@](C)(O)[C@H]1[C@H](O)C[C@@]2(C)[C@@H]3CC=C4[C@H](C[C@H](O)C(=O)C4(C)C)[C@]3(C)C(=O)C[C@]12C	.	.	.	88*	.
COc1ccc(CC(=O)N2CCN(C)CC2)cc1	12	-5	18	-3	14
CC(=NNC(=S)N1CC2CCC(CC2)C1)c1nccs1	.	-3	-32	91*	.
O=C(NCCN1CCC2(CC1)C(=O)NCN2c1ccccc1)c1cc(C(F)(F)F)ccc1C(F)(F)F	.	-5	-4	.	.
COC(=O)c1nc(-c2ccc3c(n2)C(=O)C(N)=C(OC)C3=O)c(N)c(-c2ccc(OC)c(OC)c2O)c1C	1	-11	4	58*	-6
CCn1nc(/C=C/c2ccccc2)nc2c(=O)n(C)c(=O)nc1-2	37	-12	30	91*	-102
CC(C)[C@H]1C(=O)O[C@H](C(C)C)C(=O)N(C)[C@@H](C(C)C)C(=O)O[C@H](C(C)C)C(=O)N(C)[C@@H](C(C)C)C(=O)O[C@H](C(C)C)C(=O)N1C	10	.	.	84*	-32
CC(O)C1C=CC=CC(=O)OC2CC3OC4C5OC5(C)CCC4(COC(=O)C4OC4(C)C(O)CO1)C2(C)C31CO1 (stereo not given)	.	-4	91*	86*	.
Cc1sc2ccccc2c1CC1=NCCN1	-15	.	-13	61*	-3
c1ccc2c(c1)[IH]c1ccccc1-2	.	86*	59*	86*	.
O=C(CCN1CC1)OCCOC(=O)CCN1CC1	.	-4	10	4	.
CCn1c(NN=O)nc2ccccc21	22	-6	-7	70*	7
